46 compounds from PubChem BioAssay AID504332 (National Center for Advancing Translational Sciences (NCATS), 2011) can be followed below.

SMILES strings stand for the structures. The whole screen tested about 350,000 compounds, of which about 31,000 (8.9%) were called active. Not shown: some 15% with an inconclusive outcome. The call rests on the fitted dose curve; in most records, active means well fitted inhibition curve with a large enough effect; inconclusive means small, poorly fitted or top-dose-only effect; inactive means no such curve, though single readings can be large or run the other way. Only a selection was taken, and actives are over-represented in it overall.
On the % scale 0 is the no-effect control and ±100 the full control effect; potency means the concentration at half of the fitted maximal effect.

For this experiment, the target named is Histone-lysine N-methyltransferase EHMT2 (Homo sapiens) (UniProt Q96KQ7). Description: qHTS Assay for Inhibitors of Histone Lysine Methyltransferase G9a. Further: nearly all actives have a fitted effect of over 75% in size. Conditions: G9a H3K9 monomethylation, AlphaScreen, 2 h; series mostly up to 59 µM; activity, negative = inhibition: at the top concentration. The essentials: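 G9a (20 nM) was preincubated 15 min with compound, then reacted 2 h at room temperature with 500 nM biotin-H3K9 peptide and 20 µM SAM. Monomethyl-H3K9 detected by AlphaScreen using anti-H3K9me1 antibody.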
Chain of Histone-lysine N-methyltransferase EHMT2 (Homo sapiens) (Q96KQ7 913-1193 limits assumed): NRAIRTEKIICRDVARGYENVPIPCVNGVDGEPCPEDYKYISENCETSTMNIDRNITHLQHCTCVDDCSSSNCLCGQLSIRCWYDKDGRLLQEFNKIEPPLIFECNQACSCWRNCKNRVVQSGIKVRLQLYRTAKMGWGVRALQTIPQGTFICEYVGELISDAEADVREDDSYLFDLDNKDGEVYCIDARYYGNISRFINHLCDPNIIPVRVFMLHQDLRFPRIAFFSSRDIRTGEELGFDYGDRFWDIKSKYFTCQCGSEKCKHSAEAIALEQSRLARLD
Background: qHTS replaces the single test concentration by a dilution series.
Regarding `Cc1cccc(OCC(=O)Nc2ccc(NC(=O)c3ccco3)c(C)c2)c1`, the “activity, negative = inhibition” value was 0.639% [at 12.7 µM] (inactive).

Consider `O=C(CNS(=O)(=O)c1ccc2c(c1)OCCCO2)N1CCN(c2ccc(F)cc2)CC1`, for which the “activity, negative = inhibition” value was 24.8% [at 12.7 µM] (inactive). Take `COc1ccc2c(c1)C(C)=CC(C)(C)N2C(=O)CNCc1ccc2c(c1)OCO2`: the Potency is 28.2 µM (active).

Consider `FC(F)(F)c1ccc2nnc(-c3c(Cl)cccc3Cl)n2c1`, for which the Potency was 44.7 µM (active). `O=C(CN1CCN(C/C=C/c2ccccc2)CC1)Nc1ccc(F)cc1F`: the “activity, negative = inhibition” value is -7.31% [at 102 µM] (inactive). Turning to `COc1cc(/C=N/n2c(C)n[nH]c2=S)ccc1OCc1ccccc1`, the Potency was 2.24 µM (active). In the case of `CCCOc1ccccc1C(=O)NCCCC(=O)O`, the “activity, negative = inhibition” value was -1.32% [at 102 µM] (inactive). Still for that read-out and setting: in the case of `CCOc1ccc(N(CC)S(=O)(=O)N2CCCC(C(=O)Nc3ccc(C(C)=O)cc3)C2)cc1` (stereo unspecified) it was -2.74% (inactive); in that of `Cc1ccc2nc(SCC(=O)NC3CCCC3)[nH]c2c1`, 12.5% [at 102 µM] (inactive).

For `CC1=NN(c2ccc(Cl)c(C(=O)O)c2)C(=O)/C1=C/c1ccc(-c2ccccc2[N+](=O)[O-])o1`, the Potency is 31.6 µM (active).

For the compound `COc1ccc(NC(=O)CCCN2C(=O)C(c3ccccc3)Oc3cccnc32)cc1` (stereo unspecified), the “activity, negative = inhibition” value was -1.84% (inactive).

Take `COc1cc(C(=O)NCCc2csc3nc(-c4ccccc4C)nn23)cc(OC)c1OC`: the “activity, negative = inhibition” value is 38.2% (inactive). `Cc1ccsc1-c1cc(C(=O)O)c2c(ccc3ccccc32)n1`: the “activity, negative = inhibition” value was -17.8% (inactive). Consider `Cc1ccn2cc(-c3nonc3C)cc2c1`, for which the Potency was 10 µM (active).

`CCCCOc1ccc(Cl)cc1CSc1nncn1N`: the Potency is 7.08 µM (active). Regarding `Cc1cc(C)n2nc(C(=O)OC(C)C(=O)c3cc(C)c(C)cc3C)nc2n1` (stereo unspecified), the “activity, negative = inhibition” value was 20.5% [at 0.501 µM] (inactive). The same measure, in the same setting: in the case of `Cc1ccc(C)n1-c1nnc(N2CCC(C(=O)NCc3ccc(F)cc3)CC2)s1` it was 4.77% (inactive); in that of `CC(=O)Nc1ccc(NC(=O)CSc2nnnn2C2CCCCC2)cc1`, -23.7% [at 102 µM] (inactive); in that of `Cc1ccccc1OCC(O)CN1CCN(c2ccccn2)CC1` (stereo unspecified), -42.2% [at 102 µM] (inactive).

In the case of `COc1cccc(C(=O)NCC(=O)OCc2cc(=O)n3ccsc3n2)c1`, the “activity, negative = inhibition” value was 4.14% (inactive). Same read-out and setting: for `CN1CCN(S(=O)(=O)c2ccc(NC(=S)NC(=O)C3CC3)cc2)CC1` the value was -24.7% (inactive). `Cn1c(=O)nc2n(-c3ccc(Br)cc3)c3cccc(Cl)c3cc-2c1=O`: the “activity, negative = inhibition” value is -6.92% (inactive).

As to `Cc1c(C(=O)OCC(=O)N2CCCC2=O)oc2ccccc12`, the “activity, negative = inhibition” value is -40.6% [at 102 µM] (inactive).

As for `Cc1ccc(NC(=S)N(Cc2ccco2)C(C)c2cccs2)cc1` (stereo unspecified), the “activity, negative = inhibition” value was 18.1% (inactive). Turning to `CCOCCCNC(=S)Nc1ccc2nc(N3CCN(CC)CC3)cc(C)c2c1`, the Potency was 31.6 µM (active). `Cc1ccc2nc(/C(C#N)=C\c3ccc(OC(=O)c4cccs4)cc3)[nH]c2c1`: the activity, negative = inhibition is 7.86% [at 102 µM] (inactive). Same read-out and setting: for `Cc1ccc(/C=C2\SC(=S)N(CCC(=O)Nc3ccc(O)cc3)C2=O)cc1` the value was 9.57% [at 102 µM] (inactive); for `Cc1ccc(S(=O)(=O)N2CCc3cc(C(=O)Nc4ccc(Cl)cc4C)ccc32)cc1`, 3.64% (inactive).

On to `COc1ccc(-c2cc(C(F)(F)F)n3nc(-c4ccccc4)cc3n2)cc1OC`, for which the “activity, negative = inhibition” value is 33.6% (inactive). With `O=S1(=O)CC/C(=N\Nc2ccc(F)cc2)c2ccsc21`, the Potency was 10 µM (active).

As to `O=C1Nc2ccccc2/C1=C/c1ccnc2ccccc12`, the Potency result is “inactive”. As for `CCC(C)N(C(=O)CSc1nnnn1-c1ccccc1OC)C1CCS(=O)(=O)C1` (stereo unspecified), the “activity, negative = inhibition” value is -13% (inactive). Regarding `CCOCCCNC(=O)C(NC(=O)Cc1c[nH]c2ccccc12)c1ccc(OC)cc1` (stereo unspecified), the “activity, negative = inhibition” value is -26.9% [at 102 µM] (inactive). Still for that read-out and setting: for `Cc1ccc(S(=O)(=O)N2CCN(C(=O)CCC(=O)NC3CCCc4ccccc43)CC2)cc1` (stereo unspecified) the value was -0.0182% [at 102 µM] (inactive); for `CCCCN(C(=O)CCNC(=O)NC12CC3CC(CC(C3)C1)C2)c1c(N)n(CCCC)c(=O)[nH]c1=O`, -3.13% [at 0.501 µM] (inactive). As for `CCOCC(=O)NCc1ccc2c(c1)cc(C)n2C`, the Potency was 35.5 µM (active). On to `CCCCc1ccc(NC(=S)N2CCCC(CO)C2)cc1` (stereo unspecified), for which the “activity, negative = inhibition” value is 22.7% (inactive).

As to `COc1ccc(OCc2ccc(-c3nc(C#N)c(N4CCN(c5ccccc5)CC4)o3)o2)cc1`, the “activity, negative = inhibition” value was -29% (inactive). Still for that read-out and setting: in the case of `O=C(Nc1ccc(C(=O)OCc2cc(=O)n3nc(C4CC4)sc3n2)cc1)c1ccc(F)cc1` it was 7.88% [at 12.7 µM] (inactive). Turning to `O=C(NCCN1CCOCC1)c1cccc(S(=O)(=O)Nc2ccc(F)cc2)c1`, the “activity, negative = inhibition” value was 8.8% [at 12.7 µM] (inactive).

With `CN(C)C(=O)N=NC(=O)N(C)C`, the Potency was 2.24 µM (active). With `CCOc1ccc(-c2noc(CCC(=O)NC3CCCC3)n2)cc1OC`, the “activity, negative = inhibition” value was 20.6% [at 102 µM] (inactive). On the same count and under the same terms, in the case of `CC(=O)c1cccc(OCc2cc(C(=O)NC(C)Cc3cccnc3)no2)c1` (stereo unspecified) it was 10.3% [at 102 µM] (inactive). On the same count and under the same terms, in the case of `NS(=O)(=O)c1ccc(CNC(=O)c2cccc(S(=O)(=O)N3CCc4ccccc43)c2)cc1` it was 15.2% [at 2.33 µM] (inactive). Consider `Cc1ccc(-c2nc(C)sc2CC(=O)O)cc1`, for which the “activity, negative = inhibition” value is -39.5% (inactive). The same measure, in the same setting: for `NS(=O)(=O)c1ccc(CCNC(=O)CCCCCn2c(=O)[nH]c3ccccc3c2=O)cc1` the value was 7.65% (inactive).
